Assay results as given in the supplement of paper PMC11219838.

Test system: Meloidogyne hapla J2
Assay: proportion of mobile M. hapla J2 relative to DMSO control (fraction of DMSO control); higher = more viable, less nematicidal, active = 0.7 or less
Details: 60 µM; 5 days; temperature: 20 °C
In short: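 About 25 M. hapla J2 were added per 96-well well in distilled water, and compound was pinned to 60 µM final (0.6% v/v DMSO). Sealed plates were shaken at 200 rpm for 5 days at 20 °C, then 2 µL 1 M NaOH was added before microscopic mobility scoring. Mobility was divided by the mean of eight DMSO wells on the same plate, and two biological replicates were averaged.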

Structure (SMILES) | proportion of mobile M. hapla J2
CCCCc1nc(-c2ccc(-c3ccc(C)cc3)nc2OC)no1 | 0.843 (inactive)
COc1ccc(-c2noc(COc3ccc(Br)c(C)c3)n2)cc1 | 0.972 (inactive)
O=C(Nc1ccc(-c2noc(-c3ccc(Cl)cc3)n2)cc1)c1ccco1 | 1.04 (inactive)
COc1ccccc1OCc1nc(-c2ccccc2)no1 | 0.973 (inactive)
Cc1cccc(-c2noc(-c3ccccc3Br)n2)c1 | 0.99 (inactive)
Clc1ccc(-c2nc(C3CCCCC3)no2)cc1 | 1.04 (inactive)
O=C(Nc1ccc(-c2noc(COc3ccccc3)n2)cc1)c1ccc(F)cc1 | 1.03 (inactive)
Cc1ccc(-c2noc(COc3ccc(C)cc3C)n2)cc1 | 1.02 (inactive)
COc1ccccc1OCc1nc(-c2ccc(Br)cc2)no1 | 1.04 (inactive)
COc1cccc(-c2noc(-c3ccc(Cl)cc3)n2)c1 | 0.983 (inactive)
c1ccc(COc2cccc(-c3nc(-c4ccccn4)no3)c2)cc1 | 1.03 (inactive)
Cc1cccc(-c2noc(COc3ccccc3Cl)n2)c1 | 0.894 (inactive)
Cc1ccc(-c2noc(-c3ccco3)n2)s1 | 1.11 (inactive)
CCOc1cc(C#N)ccc1OCc1nc(-c2cccs2)no1 | 1.07 (inactive)
O=S(=O)(CCC(F)=C(F)F)c1ncc(Cl)s1 [fluensulfone] | 0.0622 (active)
Brc1ccc(-c2noc(COc3ccc4c(c3)OCO4)n2)cc1 | 1.06 (inactive)
Cc1ccc(NC(=O)CSc2nnc(-c3ccccc3)o2)c(C)c1 | 0.951 (inactive)
CCc1nnc(NC(=O)CSc2nnc(-c3ccc(Cl)cc3Cl)o2)s1 | 0.875 (inactive)
Cc1cc(NC(=O)CSc2nnc(-c3ccc(Cl)cc3Cl)o2)no1 | 0.833 (inactive)
Cc1cccc(-c2noc(COc3ccc(Br)cc3)n2)c1 | 0.882 (inactive)

Structure (SMILES) | proportion of mobile M. hapla J2
COc1ccc(Cl)cc1NC(=O)CSc1nnc(-c2ccc(Br)cc2)o1 | 1.03 (inactive)
O=C(CSc1nnc(-c2ccccc2Cl)o1)Nc1ccc(F)cc1 | 0.896 (inactive)
CC(C)(C)NC(=O)CSc1nnc(-c2ccc(C(C)(C)C)cc2)o1 | 1.02 (inactive)
CC(C)(C)c1ccc(-c2noc(COc3ccccc3)n2)cc1 | 0.776 (inactive)
Cc1ccc(-c2noc(COc3ccccc3Cl)n2)cc1 | 0.96 (inactive)
CCCCSc1nnc(-c2ccc(Br)cc2)o1 | 1 (inactive)
Cc1cc(Cl)ccc1OCc1nc(-c2ccncc2)no1 | 1.02 (inactive)
CCOC(=O)c1ccc(OCc2nc(-c3cccs3)no2)cc1 | 1.1 (inactive)
Cc1ccc(-c2nnc(SCC(=O)Nc3nccs3)o2)cc1 | 1.04 (inactive)
CCn1c(SCc2nc(-c3ccccc3)no2)nc2ccccc21 | 1.02 (inactive)
CCOc1nc(-c2ccccc2)ccc1-c1noc(CC)n1 | 0.998 (inactive)
Clc1ccc(OCc2nc(-c3ccccc3)no2)c(Br)c1 | 1.02 (inactive)
Brc1cccc(-c2nc(-c3ccncc3)no2)c1 | 0.991 (inactive)
CCOC(=O)c1sc(NC(=O)CSc2nnc(-c3ccc(Cl)cc3)o2)c(C(=O)OCC)c1C | 0.906 (inactive)
C=CCOc1cccc(-c2nc(-c3cccnc3)no2)c1 | 1.03 (inactive)
COc1ccc(-c2nnc(SCC(=O)N3CC(C)CC(C)C3)o2)cc1 (stereo not drawn) | 1.05 (inactive)
COc1ccccc1-c1nnc(SCC(=O)Nc2nc(C)cs2)o1 | 0.91 (inactive)
Clc1ccccc1-c1nc(-c2ccc3c(c2)OCO3)no1 | 0.983 (inactive)
COc1ccc(-c2noc(COc3ccc(C)cc3C)n2)cc1 | 0.93 (inactive)

Test system: Ditylenchus dipsaci
Assay: proportion of mobile D. dipsaci (mixed stage) relative to DMSO control (fraction of DMSO control); higher = more viable, less nematicidal, active = 0.86 or less; extreme values may be limits of the assay
Details: 60 µM; 5 days; temperature: 20 °C
In short: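 D. dipsaci were grown on pea plants in Gamborg B-5 agar and extracted through a filter funnel into water, and about 20 worms were added per 96-well well in distilled water. Compound was pinned to 60 µM final (0.6% v/v DMSO), and sealed plates were shaken at 200 rpm for 5 days at 20 °C. After 2 µL 1 M NaOH was added, mobile worms were scored microscopically. Mobility was expressed relative to DMSO controls and averaged over two biological replicates.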

Structure (SMILES) | proportion of mobile D. dipsaci
CCCCc1nc(-c2ccc(-c3ccc(C)cc3)nc2OC)no1 | 1 (inactive)
COc1ccc(-c2noc(COc3ccc(Br)c(C)c3)n2)cc1 | 1 (inactive)
O=C(Nc1ccc(-c2noc(-c3ccc(Cl)cc3)n2)cc1)c1ccco1 | 1 (inactive)
COc1ccccc1OCc1nc(-c2ccccc2)no1 | 1 (inactive)
Cc1cccc(-c2noc(-c3ccccc3Br)n2)c1 | 1 (inactive)
Clc1ccc(-c2nc(C3CCCCC3)no2)cc1 | 1 (inactive)
O=C(Nc1ccc(-c2noc(COc3ccccc3)n2)cc1)c1ccc(F)cc1 | 1 (inactive)
Cc1ccc(-c2noc(COc3ccc(C)cc3C)n2)cc1 | 1 (inactive)
COc1ccccc1OCc1nc(-c2ccc(Br)cc2)no1 | 1 (inactive)
COc1cccc(-c2noc(-c3ccc(Cl)cc3)n2)c1 | 1 (inactive)
c1ccc(COc2cccc(-c3nc(-c4ccccn4)no3)c2)cc1 | 1 (inactive)
Cc1cccc(-c2noc(COc3ccccc3Cl)n2)c1 | 1 (inactive)
Cc1ccc(-c2noc(-c3ccco3)n2)s1 | 1 (inactive)
CCOc1cc(C#N)ccc1OCc1nc(-c2cccs2)no1 | 1 (inactive)
O=S(=O)(CCC(F)=C(F)F)c1ncc(Cl)s1 [fluensulfone] | 1 (inactive)
Brc1ccc(-c2noc(COc3ccc4c(c3)OCO4)n2)cc1 | 1 (inactive)
Cc1ccc(NC(=O)CSc2nnc(-c3ccccc3)o2)c(C)c1 | 1 (inactive)
CCc1nnc(NC(=O)CSc2nnc(-c3ccc(Cl)cc3Cl)o2)s1 | 1 (inactive)
Cc1cc(NC(=O)CSc2nnc(-c3ccc(Cl)cc3Cl)o2)no1 | 1 (inactive)
Cc1cccc(-c2noc(COc3ccc(Br)cc3)n2)c1 | 1 (inactive)

Structure (SMILES) | proportion of mobile D. dipsaci
COc1ccc(Cl)cc1NC(=O)CSc1nnc(-c2ccc(Br)cc2)o1 | 1 (inactive)
O=C(CSc1nnc(-c2ccccc2Cl)o1)Nc1ccc(F)cc1 | 1 (inactive)
CC(C)(C)NC(=O)CSc1nnc(-c2ccc(C(C)(C)C)cc2)o1 | 1 (inactive)
CC(C)(C)c1ccc(-c2noc(COc3ccccc3)n2)cc1 | 1 (inactive)
Cc1ccc(-c2noc(COc3ccccc3Cl)n2)cc1 | 1 (inactive)
CCCCSc1nnc(-c2ccc(Br)cc2)o1 | 0.842 (active)
Cc1cc(Cl)ccc1OCc1nc(-c2ccncc2)no1 | 1 (inactive)
CCOC(=O)c1ccc(OCc2nc(-c3cccs3)no2)cc1 | 1 (inactive)
Cc1ccc(-c2nnc(SCC(=O)Nc3nccs3)o2)cc1 | 1 (inactive)
CCn1c(SCc2nc(-c3ccccc3)no2)nc2ccccc21 | 1 (inactive)
CCOc1nc(-c2ccccc2)ccc1-c1noc(CC)n1 | 1 (inactive)
Clc1ccc(OCc2nc(-c3ccccc3)no2)c(Br)c1 | 1 (inactive)
Brc1cccc(-c2nc(-c3ccncc3)no2)c1 | 1 (inactive)
CCOC(=O)c1sc(NC(=O)CSc2nnc(-c3ccc(Cl)cc3)o2)c(C(=O)OCC)c1C | 1 (inactive)
C=CCOc1cccc(-c2nc(-c3cccnc3)no2)c1 | 1 (inactive)
COc1ccc(-c2nnc(SCC(=O)N3CC(C)CC(C)C3)o2)cc1 (stereo not drawn) | 1 (inactive)
COc1ccccc1-c1nnc(SCC(=O)Nc2nc(C)cs2)o1 | 1 (inactive)
Clc1ccccc1-c1nc(-c2ccc3c(c2)OCO3)no1 | 1 (inactive)
COc1ccc(-c2noc(COc3ccc(C)cc3C)n2)cc1 | 1 (inactive)
